PubChem BioAssay AID504832 (National Center for Advancing Translational Sciences (NCATS), 2011)
Out of some 310,000 compounds screened, about 18,000 (5.8%) were called active. Inconclusive results (about 22%) are left out. Calls come from the whole dose curve; as a rule, active = well fitted inhibition curve with a large enough effect; inconclusive = small, poorly fitted or top-dose-only effect, or another doubt; inactive = no such curve, though single readings can be large or run the other way. The entries come from a sample that favours actives as a whole.

assay: Primary qHTS for delayed death inhibitors of the malarial parasite plastid, 48 hour incubation; conditions: P. falciparum luciferase growth in erythrocytes; series mostly up to 28.7 µM; activity change, negative = inhibition: at the top concentration
Source text: The goal of this screen is to discover new antimalarial compounds that act by inhibiting the development of the apicoplast in the malarial parasite Plasmodium falciparum. The biochemical processes that make this organelle essential for erythrocytic stage parasites are not well understood. However, antibiotics such as azithromycin and tetracycline, which target the apicoplast translational machinery, have a potent antimalarial effect.
We have developed a cell-based assay that measures parasite growth based on the expression of an integrated copy of a firefly luciferase reporter. To detect small molecules that cause this "delayed death" phenotype, erythrocytes infected with the luciferase-expressing parasites were incubated with compounds for either one or two generations, corresponding to 48 and 96 hours, respectively. Compounds that inhibit parasite growth in the second generation, but not the first, should be enriched in antimalarials that target the apicoplast. Growth inhibition is detected by a decrease in luciferase activity.
Assay Provider: David Fidock and Eric Ekland, Columbia University
Keywords: NIH Roadmap, MLPCN, MLI, MLSMR, qHTS, NCGC, qHTS, malaria, luciferase, viability
Four microliters of culture medium (RPMI 1640 with 0.5% w/v Albumax (GIBCO), 24 mM sodium bicarbonate and 10 ug/mL gentamycin) were dispensed by a Multi-drop Combi into white solid 1536-well plates (Grenier) and 23 nL compound was added by a pin tool. Four microliters of infected erythrocytes (2% hematocrit, 0.1% parasitemia final concentration) in culture medium were dispensed and the plates incubated for 48 hours at 37 C in 5% CO2. Two microliters of luciferase detection reagent was added and luminescence was detected by a ViewLux (PerkinElmer) reader.
% is set by controls: 0 for no effect and ±100 for the full control effect; potency is the fitted concentration of half-maximal effect.

Row | SMILES | activity change, negative = inhibition | Potency
1 | Cc1ccc(SCC(=O)NNC(=O)c2ccc(S(C)(=O)=O)cc2)cc1 | 34.9% (inactive) | 
2 | Cc1cc(C(=O)COC(=O)c2cccs2)c(C)n1-c1c(C)n(C)n(-c2ccccc2)c1=O | 15.2% (inactive) | 
3 | COc1ccc(Cc2nc3ccc(C(=O)NCC4CCOCC4)cc3o2)cc1OC | -17.1% (inactive) | 
4 | Cc1nc2sc(C(c3ccco3)N3CCOCC3)c(O)n2n1 (configuration not stated) | 1.8% (inactive) | 
5 | Cc1ccc(S(=O)(=O)NCC(=O)N2CCOCCOCCOCCOCC2)cc1 | 22.8% (inactive) | 
6 | O=C(O)c1ccccc1C(=O)Nc1nc(-c2ccccc2)cs1 | 1.55% (inactive) | 
7 | CCc1cccc(CC)c1NC(=O)COc1ccccc1C(=O)c1cc(C#N)c(=O)n(C2CCCCC2)c1 |  | 5.86 µM (active)
8 | CCOC(=O)CCCNC(=O)COC(=O)/C=C/c1ccc2c(c1)OCO2 | 397% (inactive) | 
9 | O=C(N/N=C/c1ccc(O)c2ccccc12)c1cccnc1 | -3.94% (inactive) | 
10 | Cc1c(Cc2ccccc2)c(=O)oc2cc(OCC(N)=O)ccc12 |  | 4.15 µM (active)
11 | Cc1sc(NC(=O)C2=COCCO2)c(C#N)c1C | 82.8% (inactive) | 
12 | COc1cccc(CN(C)CC(=O)Nc2sc3c(c2C#N)CCC3)c1 | -7.19% (inactive) | 
13 | Cc1[nH]n(C)c(=O)c1C(=O)c1c(-c2c(Cl)cccc2Cl)noc1C | -1.52% (inactive) | 
14 | COc1cc2c(cc1NC(=O)COC(=O)/C=C/c1ccccc1)oc1ccccc12 | 19.8% (inactive) | 
15 | COc1ccc(C(=O)C2CCCN(Cc3ccc4nonc4c3)C2)c(C)c1 (configuration not stated) | -14.3% (inactive) | 
16 | Cc1ccccc1OCCC(=O)OCC(=O)NCCc1ccc(S(N)(=O)=O)cc1 | 0% (inactive) | 
17 | CC(CN1CCOCC1)c1ccccc1 (configuration not stated) | -5.89% (inactive) | 
18 | Nc1nc(NCC(=O)O)nc(N2CCCCCC2)c1[N+](=O)[O-] | 41.1% (inactive) | 
19 | COC(=O)c1c(NC(=O)c2ccc(S(=O)(=O)N3CCOCC3)cc2)sc2c1CCN(C(C)C)C2 |  | 11.7 µM (active)
20 | COc1ccc(F)cc1S(=O)(=O)NCC(c1ccc2c(c1)OCO2)N1CCN(C)CC1 (configuration not stated) | 0.254% (inactive) | 
21 | CC(OC(=O)Cc1ccc(F)cc1)C(=O)N1CCc2ccccc21 (configuration not stated) | -0.0345% (inactive) | 
22 | Cc1ccc2nc3c(cc(C(=O)NCCc4ccccc4)c(=N)n3CC3CCCO3)c(=O)n2c1 (configuration not stated) |  | 2.08 µM (active)
23 | CC(C)[C@H](NC(=O)N1CCn2c1nc1ccccc12)C(=O)NC1CC1 | -2.75% (inactive) | 

Row | SMILES | activity change, negative = inhibition | Potency
24 | CCN1C(=O)c2cccc3c(S(=O)(=O)Nc4ccccc4O)ccc1c23 | -15.4% (inactive) | 
25 | COC(CNC(=O)c1ccc2c(c1)ncn2-c1cc(C)cc(C)c1)OC | -21.4% (inactive) | 
26 | c1ccc2c(c1)CCc1snnc1-2 | 23.2% (inactive) | 
27 | OC(c1nc2ccc(F)cc2[nH]1)C(O)c1nc2ccc(F)cc2[nH]1 (configuration not stated) | 11.2% (inactive) | 
28 | Nc1c(C(=O)OCC(=O)Nc2ccc(OC(F)F)cc2)[nH]c(=O)[nH]c1=O | 19.4% (inactive) | 
29 | Cc1ccc(CS(=O)(=O)CCC(=O)NCc2ccc(F)cc2)cc1 | 21.5% (inactive) | 
30 | COc1ccc(C(=O)NC2CC(C)(C)NC(C)(C)C2)cc1OC | 7.82% (inactive) | 
31 | O=C1C(=O)N(CCN2CCOCC2)C(c2cccc(Cl)c2)/C1=C(/O)c1ccc2c(c1)OCO2 (configuration not stated) | 79.2% (inactive) | 
32 | O=C(O)c1ccccc1-c1ccccc1C(=O)NCc1cccnc1 | 4.09% (inactive) | 
33 | CC(=O)c1ccc(S(=O)(=O)NCCC(=O)N2CCN(c3ccccn3)CC2)cc1 | -21.6% (inactive) | 
34 | CC(CNc1ccc([N+](=O)[O-])c2cccnc12)Nc1c([N+](=O)[O-])cc(C(F)(F)F)cc1[N+](=O)[O-] (configuration not stated) |  | 10.4 µM (active)
35 | Cc1ccc(C(=O)N/C(=C\c2ccc(F)cc2)C(=O)NCCN2CCOCC2)cc1 | 17.7% (inactive) | 
36 | O=C(CNC(=O)c1ccccc1Br)NNC(=O)c1cccs1 | 0% (inactive) | 
37 | O=C(OCc1nnc(-c2ccccc2)o1)c1cc(=O)[nH]c2ccccc12 | -27.5% (inactive) | 
38 | O=C(c1cc(S(=O)(=O)N2CCOCC2)ccc1Cl)N1CCOCC1 | 11.1% (inactive) | 
39 | Cc1cc(S(=O)(=O)c2cc3ccc(O)c(C)c3oc2=O)ccc1F | 8.19% [at 0.00184 µM] (inactive) | 
40 | CC1=NC2(CCCc3c2no[n+]3[O-])N(O)C1(C)C (configuration not stated) |  | 7.38 µM (active)
41 | Cc1csc(NC(=O)CSc2nnc(-c3cccnc3)o2)n1 | 6.46% (inactive) | 
42 | Cc1c(CCOC(=O)CC23CC4CC(CC(C)(C4)C2)C3)sc[n+]1Cc1ccc([N+](=O)[O-])cc1 |  | 2.62 µM (active)
43 | COc1ccc(C(=O)Oc2cc(/C=N/NS(=O)(=O)c3ccc(C)cc3)ccc2OC)cc1 | -2.4% (inactive) | 
44 | CCOC(=O)c1sc2nc(SC)nc(-c3ccccc3)c2c1N | 10.1% (inactive) | 
45 | Oc1cc2c(cc1CN1CCN(c3ccccc3)CC1)OCO2 | -9.2% (inactive) | 
46 | COC(=O)CN1C(=O)[C@H]2[C@@H](/C=C/c3ccccc3)N3C(=O)CN(Cc4ccccc4)C(=O)[C@@]3(Cc3ccccc3)[C@H]2C1=O | -26.2% (inactive) | 

Row | SMILES | activity change, negative = inhibition | Potency
47 | CCC(C)(C)NC(=O)C(c1ccc(O)cc1)N(C(=O)Cn1nnc2ccccc21)c1ccc(NC(C)=O)cc1 (configuration not stated) |  | 2.08 µM (active)
48 | Cc1ccc(OCCNC(=O)CNC(=O)c2ccc(C)c(C)c2)cc1 | 6% (inactive) | 
49 | O=C(c1ccccc1F)N1CCN(S(=O)(=O)c2ccc(Br)cc2)CC1 | 6.16% (inactive) | 
50 | COc1ccc(Nc2ncc(C(=O)N3CCN(c4ccccc4OC)CC3)c3ccccc23)cc1 |  | 11.7 µM (active)
51 | O=C(NC(=S)Nc1ccccc1N1CCCCC1)c1ccc(F)cc1 |  | 8.28 µM (active)
52 | Cc1ccc(CNS(=O)(=O)CCNC(=O)c2ccccc2)cc1 | 1.42% (inactive) | 
53 | O=C(Nc1ccccc1C(F)(F)F)N1CCCC1c1cccnc1 (configuration not stated) | 11% (inactive) | 
54 | Cc1ccc(S(=O)(=O)N2CCC3(CC2)OCCO3)c(C)c1 | -0.438% (inactive) | 
55 | COc1ccc(NC(=O)N2CCC(Cc3ccccc3)CC2)cc1 | -24.4% (inactive) | 
56 | COc1ccc(CNC(=O)c2cc(=O)c3c(C)cc(C)cc3o2)cc1 | 9.71% (inactive) | 
57 | CCOC(=O)N1CCN(C(=O)c2ccc3c(c2)N(Cc2ccc(C)cc2)CCS3)CC1 |  | 13.1 µM (active)
58 | COc1cccc(-c2ccc(SCC(=O)N3CCN(c4ccccc4)CC3)nn2)c1 | -4.56% (inactive) | 
59 | COc1ccc(CNC(=O)Cc2ccc(-c3ccccc3)cc2)cc1OC | -7.62% (inactive) | 
60 | CC(NCc1cccs1)C(=O)Nc1cc(Cl)cc(Cl)c1 (configuration not stated) | -12.9% (inactive) | 
61 | O=C(CCc1nnc(Cc2ccc3c(c2)OCO3)o1)NCCc1ccccc1Cl | 2.13% (inactive) | 
62 | CCCCn1c(N)c(N(CCOC)C(=O)c2oc3ccc(OC)cc3c2C)c(=O)[nH]c1=O | -10.5% (inactive) | 
63 | CCOC(=O)c1ccc(NC(=O)C2CC(=O)N(c3ccc4c(c3)OCCO4)C2)cc1 (configuration not stated) | -24.2% (inactive) | 
64 | O=CN1CCN(C(=O)c2ccc3c(c2)OCO3)CC1 | 12.7% (inactive) | 
65 | c1ccc2sc(SNC3CCCCC3)nc2c1 | 0.0777% (inactive) | 
66 | CC(=O)O[C@H]1c2ccccc2-c2ccccc2[C@@H]1OC(C)=O | 23.1% (inactive) | 
67 | COc1cccc2[nH]c(C(=O)NCCc3ccccc3)cc12 | 108% (inactive) | 
